The results in this text go back to PubChem BioAssay AID504715 (Sanford-Burnham Center for Chemical Genomics, 2011).

This is one part of the list. Values without a mark were called inactive.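 How the source made its calls: active means compounds giving 40% or more inhibition at 20 µM in any one of the three replicates; inactive means the rest.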

The target of the assay is Uracil-DNA glycosylase (Escherichia coli (strain K12)) (UniProt P12295). As to the kind of experiment: uracil-DNA glycosylase inhibition, oligo cleavage readout – biochemical, single concentration, fluorescence, FAM/TAMRA oligo, counter-screen for APOBEC3G inhibitor project, confirmation (AID 504715).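 Further: plate controls were DMSO wells with UDG and oligo for no effect and DMSO wells lacking both for full effect; inhibitors lower the FAM signal released by uracil excision and alkaline cleavage.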 The conditions noted are these: UDG counterscreen, at 20 µM, active compounds read high.
Chain of Uracil-DNA glycosylase (Escherichia coli (strain K12)) (P12295 whole entry, looked up): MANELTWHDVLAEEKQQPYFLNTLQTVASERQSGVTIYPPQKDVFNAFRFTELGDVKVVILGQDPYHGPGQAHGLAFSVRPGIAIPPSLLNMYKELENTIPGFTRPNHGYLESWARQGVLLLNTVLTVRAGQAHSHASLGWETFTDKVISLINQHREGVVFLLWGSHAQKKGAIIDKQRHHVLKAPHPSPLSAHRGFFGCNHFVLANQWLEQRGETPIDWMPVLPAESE

Broadly, the inhibition is the relative decrease from the control value, in per cent. As to `COC(=O)N(c1ccc(OC)cc1)P1(=S)OCCC(C)O1` (stereo unspecified), the inhibition is -3.68%.
